Bioassay records from PubChem.
ELG1 repair inh: inhibitors of ELG1-dependent DNA repair in HEK293T cells. HEK293T ELG1-luciferase reporter, luminescence, 16 h; DNA damage induced by 5-fluorouridine. Potency, µM (titrated, usually from 46.1 µM), usual class: inhibitors. 330,000 tested, 2.3% active; also: nearly all actives have a fitted effect of over 55% in size
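HEK293T cells expressing luciferase-tagged ELG1 (2,000/well) received 5-Fluorouridine plus compound or DMSO for 16 hr at 37 °C. Luciferase was read by ONE-Glo luminescence after 30 min at room temperature.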
DT40 TDP1 no CPT: qHTS for Inhibitors of human tyrosyl-DNA phosphodiesterase 1 (TDP1): qHTS in cells in absence of CPT; DT40 Tdp1-/- hTDP1 cells, no CPT, ATP luminescence, 48 h; Potency, µM (top dose mostly 46.2 µM), most hits filed as inhibitors; 420,000 tested, 15% active; also: nearly all actives have a fitted effect of over 55% in size
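A cellular qHTS used chicken DT40 cells lacking endogenous Tdp1 but carrying stably transfected human TDP1. Compounds were applied without camptothecin, and cell growth kinetics were judged by ATP-dependent luminescence after ≥48 hr.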
HT1080-NT tox: kills 2HG-producing HT-1080-NT fibrosarcoma cells; HT-1080-NT fibrosarcoma viability, CellTiter-Glo ATP luminescence, 48 h; Potency, µM (titrated, usually from 46.1 µM), most hits filed as cytotoxic; 360,000 tested, 1.6% active;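 also: NT is the 2HG producing partner of a matched IDH1 knockdown line; nearly all actives have a fitted effect of over 55% in size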
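HT-1080-NT; 750 cells/well; 5% FBS RPMI; 48 h compound, 37 degrees C; CellTiter-Glo luminescence; curve fitting and curve-class assignment.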
HT1080 IDH1KD tx: HT-1080 IDH1 knockdown cell toxicity (counter line). HT-1080 IDH1 knockdown viability, ATP luminescence, 48 h. Potency, µM (doses to about 46.1 µM), usual class: cytotoxic. 360,000 tested, 2% active
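Luminescent ATP read-out (CellTiter-Glo, 10 min at room temperature) after 48 h compound exposure at 37 °C gave viability of IDH1-knockdown HT-1080 cells. Activity was normalised to DMSO and cell-free wells, then fitted as concentration-response curves.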
IL1B secr inh: blocks inflammasome-driven IL-1 beta release; THP-1 LPS/ATP IL-1B secretion, AlphaLISA, 16 h; hits give low values; activity change, % at 57.5 µM; 360,000 tested, 4.7% active; in the data active = activity change below about -50%; inconclusive = mostly about -30% to -49%
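THP-1 cells pretreated 1 hr with compounds (up to 57.5 uM final), then stimulated with LPS (250 ng/mL final) plus ATP (1.25 mM final); secreted IL-1B measured by AlphaLISA after 16 hr, decreased signal indicating inhibition.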
DT40 TDP1 CPT: growth inhibition of DT40 Tdp1-/-;hTDP1 cells with camptothecin (screen for TDP1 inhibitors); AID 686979; 420,000 tested, 12% active; Potency, µM (doses to about 46.2 µM), most hits filed as inhibitors; chicken DT40 Tdp1-/-;hTDP1 cells + 20 nM CPT, ATP luminescence, 48 h; also: nearly all actives have a fitted effect of over 55% in size
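Cell growth measured by CellTiter-Glo luminescence after a minimum 48 h, 37 C compound exposure with 20 nM CPT in Tdp1-knockout DT40 cells stably expressing hTDP1, seeded 400/well; qHTS titration format.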
ELG1 FLuc counter: luciferase inhibition in cell-free luciferin readout for ELG1 hits. Potency, µM (titrated, usually from 46.1 µM), hits mostly inhibitors. AID 624247. cell-free firefly luciferase luminescence counter-screen, ViewLux. 350 tested, 3% active. shares compounds with ELG1 repair inh
ELG1 Luc conf: inhibits ELG1-dependent DNA repair in HEK293T cells, confirmed; shares compounds with ELG1 repair inh; HEK293T ELG1-luciferase levels, luminescence; cells co-treated with 5-fluorouridine; Potency, µM (series often up to 46.1 µM), actives largely listed as inhibitors; 670 tested, 68% active; AID 624248; also: nearly all actives have a fitted effect of over 55% in size
Target sequence (Q96QE3 whole entry, looked up): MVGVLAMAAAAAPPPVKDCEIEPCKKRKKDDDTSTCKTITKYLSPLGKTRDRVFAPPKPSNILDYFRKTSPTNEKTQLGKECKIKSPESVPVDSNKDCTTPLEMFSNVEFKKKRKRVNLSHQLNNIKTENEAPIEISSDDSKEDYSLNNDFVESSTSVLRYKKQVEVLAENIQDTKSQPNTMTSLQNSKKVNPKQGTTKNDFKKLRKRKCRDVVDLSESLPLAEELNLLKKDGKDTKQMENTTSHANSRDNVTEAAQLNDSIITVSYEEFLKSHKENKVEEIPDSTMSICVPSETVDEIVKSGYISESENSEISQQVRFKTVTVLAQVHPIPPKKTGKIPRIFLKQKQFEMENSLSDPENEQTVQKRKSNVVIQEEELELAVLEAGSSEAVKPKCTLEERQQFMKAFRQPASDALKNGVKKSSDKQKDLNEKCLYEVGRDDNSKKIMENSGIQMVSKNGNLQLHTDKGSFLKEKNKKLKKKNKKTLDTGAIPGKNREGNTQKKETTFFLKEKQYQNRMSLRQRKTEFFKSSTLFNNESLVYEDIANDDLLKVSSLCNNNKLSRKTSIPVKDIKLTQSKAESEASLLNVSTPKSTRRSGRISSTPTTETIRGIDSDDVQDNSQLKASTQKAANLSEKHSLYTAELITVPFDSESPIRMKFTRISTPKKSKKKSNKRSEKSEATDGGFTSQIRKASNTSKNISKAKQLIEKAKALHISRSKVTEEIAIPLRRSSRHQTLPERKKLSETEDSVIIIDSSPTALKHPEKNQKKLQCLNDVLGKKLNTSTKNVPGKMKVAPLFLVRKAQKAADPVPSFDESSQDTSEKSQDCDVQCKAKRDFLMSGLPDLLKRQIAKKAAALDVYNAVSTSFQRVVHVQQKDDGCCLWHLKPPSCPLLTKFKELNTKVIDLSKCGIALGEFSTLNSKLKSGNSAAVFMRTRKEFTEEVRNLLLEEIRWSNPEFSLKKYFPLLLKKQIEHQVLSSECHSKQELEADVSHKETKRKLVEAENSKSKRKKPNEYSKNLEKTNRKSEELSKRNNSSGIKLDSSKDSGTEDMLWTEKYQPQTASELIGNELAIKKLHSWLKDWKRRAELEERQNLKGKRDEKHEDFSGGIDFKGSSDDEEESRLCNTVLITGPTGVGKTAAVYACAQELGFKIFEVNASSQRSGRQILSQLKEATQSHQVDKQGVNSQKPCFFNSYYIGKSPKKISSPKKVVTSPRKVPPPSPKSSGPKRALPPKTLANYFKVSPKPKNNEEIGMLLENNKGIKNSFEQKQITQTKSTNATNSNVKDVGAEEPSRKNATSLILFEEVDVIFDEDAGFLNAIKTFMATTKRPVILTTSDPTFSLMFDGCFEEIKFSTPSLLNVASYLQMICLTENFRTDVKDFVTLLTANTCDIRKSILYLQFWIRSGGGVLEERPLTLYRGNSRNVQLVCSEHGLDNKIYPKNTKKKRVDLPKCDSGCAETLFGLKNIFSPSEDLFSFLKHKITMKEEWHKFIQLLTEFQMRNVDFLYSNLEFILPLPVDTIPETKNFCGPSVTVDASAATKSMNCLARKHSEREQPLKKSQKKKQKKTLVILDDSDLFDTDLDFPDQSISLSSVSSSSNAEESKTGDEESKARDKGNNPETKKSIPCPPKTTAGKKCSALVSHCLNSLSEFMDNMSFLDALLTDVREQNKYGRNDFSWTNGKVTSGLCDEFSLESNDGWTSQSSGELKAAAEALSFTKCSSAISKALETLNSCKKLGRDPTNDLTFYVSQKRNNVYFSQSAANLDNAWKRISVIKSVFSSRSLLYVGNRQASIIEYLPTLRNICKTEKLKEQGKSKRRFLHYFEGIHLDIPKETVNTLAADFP
ELG1 MMS Luc: MMS-stimulated human ELG1 repair inhibition, confirmed. shares compounds with ELG1 repair inh. HEK293T luciferase-tagged ELG1 level, MMS stimulated. Potency, µM (doses to about 46.1 µM), most hits filed as inhibitors. 670 tested, 53% active; also: nearly all actives have a fitted effect of over 60% in size
ELG1 5FU viab: confirmation of ELG1 repair inhibitors: viability with 5FU | shares compounds with ELG1 repair inh | cell viability with 5-FU, ELG1-dependent repair | Potency, µM (titrated, usually from 46.1 µM), hits mostly cytotoxic | 670 tested, under 10 active;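 also: ELG1-luc HEK293T cells cotreated with 5-fluorouridine at 10 µM final; viability measured 16 h after compound addition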
ELG1 MMS viab: confirmation of ELG1 repair inhibitors: viability with MMS. Cell viability with MMS, ELG1-dependent DNA repair. Potency, µM (highest dose often 46.1 µM), actives largely listed as cytotoxic. shares compounds with ELG1 repair inh. 670 tested, 33% active;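 also: ELG1-luc HEK293T cells co-treated with 10 µM MMS; viability read 16 h after compound addition; nearly all actives have a fitted effect of over 60% in size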
Cell viab unstim: counter-screen for ELG1 repair inhibitors: unstimulated cell viability. shares compounds with ELG1 repair inh. cell viability counter-screen, unstimulated, luminescence. Potency, µM (highest dose often 45.9 µM), actives largely listed as cytotoxic. 900 tested, 8% active. AID 624252;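 also: compound exposure lasted 16 hours before reading; nearly all actives have a fitted effect of over 55% in size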
FLuc enzyme: firefly luciferase inhibition counter-screen | shares compounds with ELG1 repair inh | purified firefly luciferase, luminescence counter-screen | Potency, µM (doses to about 57.5 µM), most hits filed as inhibitors | 350 tested, 10% active | AID 624253
Each line names hits and unclear results; the compound was inactive in the other large screens (follow-up assays come after a bar, where shown). Compounds with a hit are over-represented: about 19% of the library has one in this group of screens. Unless noted, calls follow the shape of the dose curve; as a rule, active = well fitted curve in the direction sought with a large enough effect; inconclusive = small, poorly fitted or top-dose-only effect, or another doubt; inactive = no such curve, though single readings can be large; an effect the other way counts as inactive or inconclusive.

Cc1ccc(NC(=O)CN(c2cc(C)cc(C)c2)S(=O)(=O)c2c(C)noc2C)nc1	ELG1 repair inh inconclusive, DT40 TDP1 no CPT inconclusive, DT40 TDP1 CPT inconclusive
CCc1c(C)c(C#N)c2nc3ccccc3n2c1Nc1c(C)n(C)n(-c2ccccc2)c1=O	DT40 TDP1 CPT inconclusive
CCOc1ccc(C(C(=O)NC2CCCC2)N(C(=O)c2snc(C(N)=O)c2N)c2cccc(O)c2)cc1 (stereo not given)	ELG1 repair inh 4.6µM, DT40 TDP1 no CPT 16µM, DT40 TDP1 CPT inconclusive | ELG1 Luc conf 2µM | ELG1 MMS Luc inconclusive | ELG1 5FU viab inconclusive | ELG1 MMS viab inactive | Cell viab unstim inconclusive
Cc1ccc(-c2[nH]ncc2/C=N/n2c(COc3ccccc3)nc3ccccc3c2=O)cc1	ELG1 repair inh 5.2µM, DT40 TDP1 no CPT inconclusive, HT1080-NT tox inconclusive, HT1080 IDH1KD tx inconclusive, IL1B secr inh -92, DT40 TDP1 CPT inconclusive | ELG1 FLuc counter inactive | ELG1 Luc conf 3.2µM | ELG1 MMS Luc 20µM | ELG1 5FU viab inconclusive | ELG1 MMS viab 28µM | Cell viab unstim 16µM | FLuc enzyme inconclusive
COc1ccc(NC(=O)c2c(N)no[n+]2[O-])cc1	ELG1 repair inh 4.6µM, HT1080-NT tox 0.73µM, HT1080 IDH1KD tx 0.73µM | ELG1 Luc conf inactive | ELG1 MMS Luc inactive | ELG1 5FU viab inactive | ELG1 MMS viab inactive | Cell viab unstim inactive
O=C(/C=C/c1ccc(F)cc1)NC(=S)NNC(=O)c1cnccn1	ELG1 repair inh 2.3µM, DT40 TDP1 no CPT 3.3µM, DT40 TDP1 CPT 3.7µM | ELG1 Luc conf inconclusive | ELG1 MMS Luc 20µM | ELG1 5FU viab inactive | ELG1 MMS viab inactive | Cell viab unstim inactive
CCOc1cccc(-c2nnc(SCC(=O)Nc3cc(C)ccc3OC)n2N)c1	ELG1 repair inh 0.581µM, DT40 TDP1 no CPT inconclusive | ELG1 FLuc counter inactive | ELG1 Luc conf inconclusive | ELG1 MMS Luc inactive | ELG1 5FU viab inactive | ELG1 MMS viab inactive | Cell viab unstim inactive | FLuc enzyme inactive
COc1ccc(NC(=O)N2CC[C@@]3(CCCN(C(=O)c4cnccn4)C3)C2)cc1	none (no result: ELG1 repair inh, HT1080-NT tox, HT1080 IDH1KD tx, IL1B secr inh)
CC(C)(CNC(=O)c1cnn(-c2ncc3c(n2)-c2ccccc2CC3)c1C1CC1)N1CCOCC1	none (no result: ELG1 repair inh, HT1080-NT tox, HT1080 IDH1KD tx, IL1B secr inh)
Clc1ccccc1C1=Nn2c(nnc2-c2ccncc2)SC1	ELG1 repair inh 4.6µM, DT40 TDP1 no CPT 10µM, IL1B secr inh -86, DT40 TDP1 CPT 6.5µM | ELG1 FLuc counter inconclusive | ELG1 Luc conf 3.2µM | ELG1 MMS Luc 6.3µM | ELG1 5FU viab inactive | ELG1 MMS viab inactive | Cell viab unstim inactive | FLuc enzyme inactive
Cc1nc2c(-c3ccccc3)c(C)nn2c(C)c1CCC(=O)NCc1cccc(Cl)c1	none (no result: ELG1 repair inh, HT1080-NT tox, HT1080 IDH1KD tx, IL1B secr inh)
Cc1cc(Br)ccc1NC(=O)c1coc(=O)c2ccccc12	none (no result: ELG1 repair inh, HT1080-NT tox, HT1080 IDH1KD tx, IL1B secr inh)
O=c1[nH]c(=O)n([C@@H]2O[C@H](CO)[C@@H](O)[C@H]2O)cc1F	DT40 TDP1 no CPT 0.0596µM, DT40 TDP1 CPT 0.106µM (no result: ELG1 repair inh, HT1080-NT tox, HT1080 IDH1KD tx, IL1B secr inh) | Cell viab unstim inconclusive
COCCn1c(C)cc(C(=O)COC(=O)c2cccnc2SC)c1C	ELG1 repair inh inconclusive, DT40 TDP1 no CPT 16µM, DT40 TDP1 CPT inconclusive | ELG1 FLuc counter inactive | Cell viab unstim inconclusive | FLuc enzyme 0.52µM
CC(C)(C)CC(=O)NC(=S)NCc1ccco1	none
O=c1c2ccccc2oc2c1oc1ccccc12	ELG1 repair inh inconclusive, DT40 TDP1 no CPT inconclusive, DT40 TDP1 CPT inconclusive | Cell viab unstim inactive
COc1cc2cc(C)c(SCC(=O)N3CCOCC3)nc2cc1OC	none | ELG1 FLuc counter inactive | Cell viab unstim inactive | FLuc enzyme inactive
CCc1cc(=O)oc2c(C)c(OCC(=O)NCCCN3CCCC3=O)ccc12	IL1B secr inh inconclusive
Cc1ccccc1OCc1nc2ccccc2c(=O)n1/N=C/c1cn[nH]c1-c1ccccc1	ELG1 repair inh 4.6µM, DT40 TDP1 no CPT 21µM, HT1080-NT tox inconclusive, HT1080 IDH1KD tx inconclusive, IL1B secr inh -53, DT40 TDP1 CPT inconclusive | ELG1 FLuc counter inactive | ELG1 Luc conf 7.1µM | ELG1 MMS Luc 14µM | ELG1 5FU viab inconclusive | ELG1 MMS viab inconclusive | Cell viab unstim inconclusive | FLuc enzyme inactive
COc1cc(Nc2ccn3nccc3n2)cc(OC)c1OC	DT40 TDP1 CPT inconclusive (no result: ELG1 repair inh)
Cn1ncc(Cl)c1C(=O)NCc1ccc2c(c1)OCO2	DT40 TDP1 no CPT inconclusive, DT40 TDP1 CPT inconclusive
CCOC(=O)C1CCN(C(c2ccc(C)cc2)c2sc3nc(-c4ccco4)nn3c2O)CC1 (stereo not given)	none (no result: ELG1 repair inh, HT1080-NT tox, HT1080 IDH1KD tx, IL1B secr inh)
CN(Cc1ccc(Cl)c(Cl)c1)C(C(=O)NCc1ccccc1)c1ccc(C(F)(F)F)cc1 (stereo not given)	DT40 TDP1 no CPT inconclusive, HT1080-NT tox inconclusive, HT1080 IDH1KD tx inconclusive, DT40 TDP1 CPT inconclusive (no result: ELG1 repair inh)
Cc1ccc(Cn2cnc3c(cnn3-c3ccc(F)cc3)c2=O)cc1	ELG1 repair inh inconclusive
Cc1cc(Cl)ccc1NC(=S)NCCN1CCOCC1	none
CCc1ccccc1OCC(=O)Nc1cc(S(=O)(=O)N(CC)CC)ccc1N1CCOCC1	ELG1 repair inh 2.6µM, DT40 TDP1 no CPT 16µM, DT40 TDP1 CPT 21µM | ELG1 Luc conf 4.4µM | ELG1 MMS Luc inactive | ELG1 5FU viab inconclusive | ELG1 MMS viab inactive | Cell viab unstim inconclusive
